Source: PubChem BioAssay AID1159580 (chemical genetic matrix, 2015)
Values joined by “and” are separate entries in the source; they are usually repeats but may differ in a detail not shown here. Equal entries are not always repeated. The campaign covered roughly 5,500 compounds. About 2,000 (36%) were called active. Inconclusive results (about 18%) are left out. Cut-off read from the data, not from the text of the source: active = normalized growth mostly below about 0.91 (no sharp cut-off); inconclusive = no clear call, values can overlap the other calls; inactive = mostly above about 0.92. The list shows a part of the results.

Assay: chemical genetic growth profiling, strain panel (AID 1159580);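 note: tested at 20 µM; growth read once vehicle control cultures reached saturation at 30 °C; 1 = growth at the plate median or of vehicle wells; lower values mean less growth of the strain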
Settings: S. cerevisiae deletion strains, growth OD

Measured: normalized growth

CC(=O)Oc1ccc(C(c2ccc(OC(C)=O)cc2)c2ccccn2)cc1
inactive: locus YAL021C, strain ccr4, hits give low values 1.02 | locus YAL026C, strain drs2, hits give low values 1.02 | locus YAL030W, strain snc1, hits give low values 1.01 | locus YBL061C, strain skt5, hits give low values 1.01 | locus YBR009C, strain hhf1, hits give low values 1.04 | locus YBR021W, strain FUR4, hits give low values 0.998 | locus YBR023C, strain chs3, hits give low values 1.02 | locus YBR171W, strain sec66, hits give low values 1.02 | locus YBR229C, strain ROT2, hits give low values 0.969 | locus YBR231C, strain swc5, hits give low values 0.997 | locus YBR279W, strain paf1, hits give low values 1.01 | locus YCL011C, strain gbp2, hits give low values 1.02 | locus YCL016C, strain dcc1, hits give low values 1.02 | locus YCL029C, strain bik1, hits give low values 0.988 | locus YCL069W, strain vba3, hits give low values 1.01 | locus YCR088W, strain abp1, hits give low values 1.02 | locus YDL005C, strain med2, hits give low values 1.01 | locus YDL035C, strain GPR1, hits give low values 1.03 | locus YDL040C, strain nat1, hits give low values 1.01 | locus YDL074C, strain BRE1, hits give low values 0.995 | locus YDL101C, strain DUN1, hits give low values 0.974 | locus YDL185W, strain tfp1, hits give low values 0.993 | locus YDL192W, strain arf1, hits give low values 0.984 | locus YDR001C, strain nth1, hits give low values 1.02 | locus YDR069C, strain doa4, hits give low values 1.01 | locus YDR101C, strain arx1, hits give low values 0.996 | locus YDR137W, strain rgp1, hits give low values 1.02 | locus YDR150W, strain NUM1, hits give low values 0.99 | locus YDR159W, strain sac3, hits give low values 0.993 | locus YDR162C, strain NBP2, hits give low values 1.03 | locus YDR195W, strain ref2 0.985 | locus YDR297W, strain sur2, hits give low values 1.02 | locus YDR318W, strain mcm21, hits give low values 0.994 | locus YDR334W, strain swr1, hits give low values 1.02 | locus YDR335W, strain msn5, hits give low values 1.02 | locus YDR388W, hits give low values 0.987 | locus YDR392W, strain spt3, hits give low values 1.03 | locus YDR502C, strain sam2, hits give low values 0.999 | locus YEL003W, strain gim4, hits give low values 1.02 | locus YEL037C, strain rad23, hits give low values 1.02 | locus YEL061C, strain CIN8 (second series), hits give low values 1.01 | locus YEL061C, strain CIN8, hits give low values 0.99 | locus YER015W, strain faa2, hits give low values 1.01 | locus YER016W, strain bim1, hits give low values 1.03 | locus YER110C, hits give low values 0.977 | locus YER111C, strain swi4, hits give low values 1.01 | locus YER155C, strain BEM2 (second series), hits give low values 1.03 | locus YER155C, strain BEM2, hits give low values 0.983 | locus YER167W, strain BCK2, hits give low values 1 | locus YFR010W, strain ubp6, hits give low values 0.996 | locus YGL078C, strain dbp3, hits give low values 0.991 | locus YGL086W, strain mad1, hits give low values 0.982 | locus YGL167C, strain pmr1, hits give low values 1.03 | locus YGL173C, strain kem1, hits give low values 1.02 | locus YGL227W, strain vid30, hits give low values 1.01 | locus YGL240W, strain doc1, hits give low values 1 | locus YGL248W, strain PDE1, hits give low values 0.966 | locus YGL253W, strain hxk2, hits give low values 1.03 | locus YGR135W, strain pre9, hits give low values 0.996 | locus YGR229C, strain SMI1, hits give low values 1.01 | locus YGR252W, strain gcn5, hits give low values 0.961 | locus YHR013C, strain ard1, hits give low values 1.06 | locus YHR027C, strain rpn1, hits give low values 1.02 | locus YHR030C, strain SLT2, hits give low values 0.99 and 1.02 | locus YHR079C, strain IRE1 (second series), hits give low values 0.993 | locus YHR079C, strain IRE1, hits give low values 0.983 | locus YHR094C, strain hxt1, hits give low values 0.989 | locus YHR129C, strain ARP1, hits give low values 0.989 | locus YHR142W, strain chs7, hits give low values 1.01 | locus YHR200W, strain rpn10, hits give low values 0.984 | locus YIL066C, strain RNR3, hits give low values 1.02 | locus YIL073C, strain SPO22, hits give low values 1.01 | locus YIL125W, strain kgd1, hits give low values 0.985 | locus YIR030C, strain dcg1, hits give low values 0.999 | locus YJL092W, strain hpr5, hits give low values 1.01 | locus YJL095W, strain BCK1 (second series), hits give low values 1.03 | locus YJL095W, strain BCK1, hits give low values 0.975 and 1 | locus YJL115W, strain asf1, hits give low values 1.01 | locus YJL129C, strain trk1, hits give low values 1.03 | locus YJL134W, strain LCB3, hits give low values 0.987 | locus YJL154C, strain vps35, hits give low values 1.01 | locus YJL164C, strain tpk1, hits give low values 1.02 | locus YJL166W, strain qcr8, hits give low values 1 | locus YJL168C, strain set2, hits give low values 0.985 | locus YJL187C, strain SWE1 (second series), hits give low values 0.967 | locus YJR043C, strain POL32, hits give low values 1.02 | locus YJR066W, strain TOR1, hits give low values 0.976
